Measured values taken from PubChem BioAssay (EPA / NIEHS).
Activity calls are given as the source filed them. How the source made its calls: active means hit-call score of the fitted dose curve at least 0.9, where 1 is the maximum; inactive means score below 0.9.

Key:
[1] = read-out: Monokine induced gamma interferon (MIG), CXCL9 (gene 4283); test: BSK_hDFCGF_MIG: BioMAP Diversity Plus: hDFCGF Assay for Monokine induced gamma interferon (MIG) Biomarker Activity (AID 2283063); details: primary human foreskin fibroblasts; actives raise or lower the signal
How it was run: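 ELISA read-out of MIG from primary human dermal fibroblasts 24 h post-dosing. Gain or loss of signal fitted bidirectionally, DMSO as baseline.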

[2] = read-out: Matrix Metallopeptidase 1 (MMP1), MMP1 (gene 4312); test: BSK_hDFCGF_MMP1: BioMAP Diversity Plus: hDFCGF Assay for Matrix Metallopeptidase 1 (MMP1) Biomarker Activity (AID 2283064); details: primary human foreskin fibroblasts; actives raise or lower the signal
How it was run: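 Primary human foreskin fibroblasts in the hDFCGF system were dosed with test chemical, and MMP1 was measured by ELISA 24 h later. Values come from bidirectional curve fitting against the DMSO baseline.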

[3] = read-out: Vascular cell adhesion molecule 1 (VCAM1), VCAM1 (gene 7412); test: BSK_hDFCGF_VCAM1: BioMAP Diversity Plus: hDFCGF Assay for Vascular cell adhesion molecule 1 (VCAM1) Biomarker Activity (AID 2283065); details: primary human foreskin fibroblasts; actives raise or lower the signal
How it was run: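 Primary human foreskin fibroblasts (hDFCGF system) were dosed with chemical and VCAM-1 was measured by ELISA 24 h later. Bidirectional curve fitting used DMSO as negative control and activity baseline.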

[4] = read-out: Plasminogen activator inhibitor-1 (PAI1), SERPINE1 (gene 5054); test: BSK_hDFCGF_PAI1: BioMAP Diversity Plus: hDFCGF Assay for Plasminogen activator inhibitor-1 (PAI1) Biomarker Activity (AID 2283066); details: primary human foreskin fibroblasts; actives raise or lower the signal
How it was run: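 Human foreskin fibroblast primary cells, 24 h chemical exposure; PAI-1 measured by ELISA. Bidirectional fitting relative to DMSO; parallel cultures stained with SRB for total protein to flag overt cytotoxicity.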

[5] = read-out: Intercellular Adhesion Molecule 1 (ICAM1), ICAM1 (gene 3383); test: BSK_KF3CT_ICAM1: BioMAP Diversity Plus: KF3CT Assay for Intercellular Adhesion Molecule 1 (ICAM1) Biomarker Activity (AID 2283067); details: primary human keratinocytes with fibroblasts; actives raise or lower the signal
How it was run: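 Human keratinocyte plus foreskin fibroblast primary co-culture was exposed to chemical for 24 h. ICAM-1 was then quantified by ELISA, and the data were fit bidirectionally against DMSO as the negative control and baseline.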

[6] = read-out: Interferon-gamma inducible Protein 10 (IP10), CXCL10 (gene 3627); test: BSK_KF3CT_IP10: BioMAP Diversity Plus: KF3CT Assay for Interferon-gamma inducible Protein 10 (IP10) Biomarker Activity (AID 2283068); details: primary human keratinocytes with fibroblasts; actives raise or lower the signal
How it was run: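 In a primary skin co-culture of keratinocytes and fibroblasts, IP-10 is quantified by ELISA at 24 h after dosing. SRB staining of parallel wells monitors overt toxicity. Curves are fitted both directions against DMSO.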

[7] = BSK_KF3CT_SRB: Viability Assessment in the BioMAP Diversity Plus: KF3CT Assay (AID 2283069); details: primary human keratinocytes with fibroblasts;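 further: total protein by sulforhodamine B staining as a cytotoxicity measure; read 24 h after compound addition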
How it was run: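 Human primary keratinocyte plus foreskin fibroblast co-culture exposed to chemicals for 24 h. Total protein measured by 0.1% sulforhodamine B staining after 10% TCA fixation, read at 560 nm; bidirectional fitting versus DMSO baseline.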

[8] = read-out: Interleukin-1 alpha (IL1a), IL1A (gene 3552); test: BSK_KF3CT_IL1a: BioMAP Diversity Plus: KF3CT Assay for Interleukin-1 alpha (IL1a) Biomarker Activity (AID 2283070); details: primary human keratinocytes with fibroblasts; actives raise or lower the signal
How it was run: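 Human keratinocyte plus foreskin fibroblast primary co-culture, sampled 24 h after chemical dosing. IL-1a measured by ELISA; responses fitted bidirectionally against DMSO baseline (negative control), so gain or loss of signal both count.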

[9] = read-out: TIMP metallopeptidase inhibitor 2 (TIMP2), TIMP2 (gene 7077); test: BSK_KF3CT_TIMP2: BioMAP Diversity Plus: KF3CT Assay for TIMP metallopeptidase inhibitor 2 (TIMP2) Biomarker Activity (AID 2283071); details: primary human keratinocytes with fibroblasts; actives raise or lower the signal
How it was run: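 Co-culture of human primary keratinocytes and foreskin fibroblasts, measured 24 h after chemical dosing. TIMP-2 quantified by ELISA and fitted in both directions relative to DMSO. Cytotoxicity checked in parallel cultures by SRB total-protein staining.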

[10] = read-out: Transforming growth factor beta 1 (TGFb1), TGFB1 (gene 7040); test: BSK_KF3CT_TGFb1: BioMAP Diversity Plus: KF3CT Assay for Transforming growth factor beta 1 (TGFb1) Biomarker Activity (AID 2283072); details: primary human keratinocytes with fibroblasts; actives raise or lower the signal
How it was run: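 Human keratinocyte/foreskin fibroblast co-culture; TGF-b1 measured by ELISA 24 h after dosing, fitted bidirectionally versus DMSO. Cytotoxicity checked in parallel cultures by total protein (SRB staining, 560 nm).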

[11] = read-out: C-C motif chemokine 2 (Homo sapiens) (UniProt P13500); test: BSK_KF3CT_MCP1: BioMAP Diversity Plus: KF3CT Assay for Monocyte Chemoattractant Protein 1 (MCP1/CCL2) Biomarker Activity (AID 2283073); details: primary human keratinocytes with fibroblasts; actives raise or lower the signal
How it was run: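 Human keratinocyte plus foreskin fibroblast primary co-culture exposed to chemical for 24 h. MCP-1 levels measured by ELISA. Bidirectional curve fitting relative to DMSO negative control as baseline.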

[12] = read-out: Matrix Metallopeptidase 9 (MMP9), MMP9 (gene 4318); test: BSK_KF3CT_MMP9: BioMAP Diversity Plus: KF3CT Assay for Matrix Metallopeptidase 9 (MMP9) Biomarker Activity (AID 2283074); details: primary human keratinocytes with fibroblasts; actives raise or lower the signal
How it was run: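 Keratinocyte plus foreskin fibroblast human primary skin co-culture was dosed with chemical and MMP-9 was quantified by ELISA 24 h later. Bidirectional curve fitting used DMSO as negative control and activity baseline.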

[13] = read-out: urokinase plasminogen activator (uPA), PLAU (gene 5328); test: BSK_KF3CT_uPA: BioMAP Diversity Plus: KF3CT Assay for urokinase plasminogen activator (uPA) Biomarker Activity (AID 2283075); details: primary human keratinocytes with fibroblasts; actives raise or lower the signal
How it was run: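 Human keratinocyte plus foreskin fibroblast primary co-culture exposed to chemical for 24 h. uPA levels were quantified by ELISA, and activity was fitted bidirectionally against a DMSO negative-control baseline.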

CD40, CD40 (gene 958) = test: BSK_LPS_CD40: BioMAP Diversity Plus: LPS Assay for CD40 Biomarker Activity (AID 2283076); details: primary human HUVEC with PBMC; actives raise or lower the signal
How it was run: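 Primary human umbilical vein endothelial cells co-cultured with peripheral blood mononuclear cells, LPS-stimulated, were dosed with chemical and read 24 h later. CD40 levels were measured by ELISA and fitted bidirectionally against DMSO as negative control and baseline.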

[14] = read-out: Interleukin-8 (IL8), CXCL8 (gene 3576); test: BSK_LPS_IL8: BioMAP Diversity Plus: LPS Assay for Interleukin-8 (IL8) Biomarker Activity (AID 2283078); details: primary human HUVEC with PBMC; actives raise or lower the signal
How it was run: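 Human umbilical vein endothelial cells co-cultured with PBMC were stimulated with LPS; IL-8 levels were measured by ELISA 24 h after chemical dosing. Activity was fitted bidirectionally against DMSO as negative control and baseline.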

[15] = BSK_LPS_SRB: Viability Assessment in the BioMAP Diversity Plus: LPS Assay (AID 2283079); details: primary human HUVEC with PBMC;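 further: total protein by sulforhodamine B absorbance as a cytotoxicity measure; measured one day after compound addition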
How it was run: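 Human umbilical vein endothelial cells co-cultured with PBMC (LPS system) were dosed for 24 h. Total protein was stained with 0.1% sulforhodamine B after 10% TCA fixation, read at 560 nm, and fitted bidirectionally against DMSO baseline.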

[16] = read-out: Interleukin-1 alpha (IL1a), IL1A (gene 3552); test: BSK_LPS_IL1a: BioMAP Diversity Plus: LPS Assay for Interleukin-1 alpha (IL1a) Biomarker Activity (AID 2283080); details: primary human HUVEC with PBMC; actives raise or lower the signal
How it was run: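 Human umbilical vein endothelial cells co-cultured with peripheral blood mononuclear cells were LPS-stimulated and exposed to test chemicals for 24 h. IL-1 alpha was quantified by ELISA, with bidirectional curve fitting against DMSO as the negative control and baseline.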

[17] = read-out: E-selectin (Homo sapiens) (UniProt P16581); test: BSK_LPS_Eselectin: BioMAP Diversity Plus: LPS Assay for Eselectin Biomarker Activity (AID 2283077); details: primary human HUVEC with PBMC; actives raise or lower the signal
How it was run: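 Human umbilical vein endothelial cells co-cultured with peripheral blood mononuclear cells under LPS stimulation; E-selectin measured by ELISA 24 h after chemical dosing. Activity fitted bidirectionally against DMSO as negative control and baseline.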

[18] = read-out: Monocyte Chemoattractant Protein-1 (MCP1), CCL2 (gene 6347); test: BSK_LPS_MCP1: BioMAP Diversity Plus: LPS Assay for Monocyte Chemoattractant Protein-1 (MCP1) Biomarker Activity (AID 2283081); details: primary human HUVEC with PBMC; actives raise or lower the signal
How it was run: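 HUVEC plus PBMC co-culture (human primary cells, LPS system) exposed to test chemical for 24 h; MCP-1 measured by ELISA. Bidirectional curve fitting against DMSO baseline; parallel SRB total-protein staining flags overt cytotoxicity.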

[19] = BSK_LPS_PGE2: BioMAP Diversity Plus: LPS Assay for Prostaglandin E2 (PGE2) Biomarker Activity (AID 2283082); details: primary human HUVEC with PBMC; actives raise or lower the signal
How it was run: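 HUVEC plus human PBMC co-culture stimulated with LPS; secreted PGE2 quantified by ELISA 24 h after chemical dosing. Activity fitted bidirectionally against DMSO baseline; parallel SRB staining (0.1% SRB after 10% TCA fixation, 560 nm) flags overt cytotoxicity.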

Measured: outcome

Chain of E-selectin (Homo sapiens) (P16581 whole entry, looked up): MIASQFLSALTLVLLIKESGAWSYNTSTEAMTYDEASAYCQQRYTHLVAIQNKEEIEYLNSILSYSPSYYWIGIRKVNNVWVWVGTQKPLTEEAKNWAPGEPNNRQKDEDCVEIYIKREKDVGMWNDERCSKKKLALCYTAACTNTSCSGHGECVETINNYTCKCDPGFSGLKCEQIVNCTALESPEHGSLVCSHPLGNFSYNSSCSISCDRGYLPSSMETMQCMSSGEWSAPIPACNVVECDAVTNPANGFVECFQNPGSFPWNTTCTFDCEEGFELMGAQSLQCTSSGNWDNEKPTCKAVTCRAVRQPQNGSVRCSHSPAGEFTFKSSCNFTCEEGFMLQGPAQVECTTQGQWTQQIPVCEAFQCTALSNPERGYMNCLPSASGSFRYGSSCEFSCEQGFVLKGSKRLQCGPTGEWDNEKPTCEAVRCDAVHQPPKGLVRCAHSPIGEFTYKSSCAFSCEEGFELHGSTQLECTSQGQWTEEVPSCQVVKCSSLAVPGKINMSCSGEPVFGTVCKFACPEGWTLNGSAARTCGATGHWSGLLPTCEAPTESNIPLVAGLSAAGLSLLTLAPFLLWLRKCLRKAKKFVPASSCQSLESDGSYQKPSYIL

CC(=O)OCCC(C)C
inactive: [1] | [2] | [3] | [4] | [5] | [6] | [7] | [8] | [9] | [10] | [11] | [12] | [13] | CD40, CD40 (gene 958) | [14] | [15] | [16]

CCCCCCCCO
inactive: [1] | [2] | [3] | [4] | [5] | [6] | [7] | [8] | [9] | [10] | [11] | [12] | [13] | CD40, CD40 (gene 958) | [17] | [14] | [15] | [16] | [18] | [19]

CC1=CC(=O)CC(C)(C)C1
inactive: [1] | [2] | [3] | [4] | [5] | [6] | [7] | [9] | [10] | [11] | [12] | [13] | CD40, CD40 (gene 958) | [14] | [15] | [16] | [18] | [19]
